Test results reported in paper PMC5540273 (PLoS ONE, 2017).

System: MAST1
Details: concentration: 1 μM,replicates: in singlicate; n = 1
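Also: KINOMEscan kinase panel screen.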

| Compound | %Inh |
| --- | --- |
| CSc1nccc(-c2c(-c3ccc(F)cc3)ncn2CCCN2CCOCC2)n1.Cl [SB-217146] | 6% |
| CC(=O)Nc1nc2cnc(Nc3cc(NC(=O)c4cccc(CC(C)(C)C#N)c4)ccc3C)nc2s1 | 53% |
| C[C@@H](Oc1cc(-n2cnc3ccc(-c4ccncc4)cc32)sc1C(N)=O)c1ccccc1Cl [GSK483724] | 0% |
| CS(=O)c1ccc(-c2coc3ccc(-c4n[nH]c(=O)o4)cc23)cc1 (centres unmarked) | 6% |
| CS(=O)(=O)Nc1ccc(-c2ccnc3[nH]ccc23)cc1 [GSK993273] | 0% |
| Cl.Cl.NC[C@H](CC1CCCCC1)NC(=O)c1ccc(-c2ccnc3[nH]ccc23)s1 [GSK1581428] | 0% |
| COc1cc2nccc(Nc3ccc(Oc4ccccc4)cc3)c2cc1OC.Cl [GI261656] | 3% |
| COc1cc2c(Nc3ccc(NC(=O)c4ccccc4)cc3)ncnc2cc1OCCCN1CCOCC1 [GSK301329] | 0% |
| Cn1ccc2ncnc(Oc3ccc(NC(=O)Nc4cccc(C(F)(F)F)c4)c(F)c3)c21 | 0% |
| O=C(NOCC1CC1)c1cc(Br)c(F)c(F)c1Nc1ccc(I)cc1Cl | 0% |
| O=C1NCCc2[nH]c(-c3ccncc3)cc21 | 59% |
| Cc1n[nH]c2cc(Nc3ccnc(Nc4cccc(CN5CCOCC5)c4)n3)ccc12 [GW682569] | 16% |
| COc1cccc(C2=C(Nc3cccc(Cl)c3)C(=O)NC2=O)c1 [SB-341556] | 0% |
| COc1cccc(CNC(=O)NC2CCN(c3ccnc(Nc4cc(OC)c(OC)c(OC)c4)n3)C2)c1 (centres unmarked) [GSK1379765] | 0% |
